# Data: ChEMBL document CHEMBL2218924, “A broad activity screen in support of a chemogenomic map for kinase signalling research and drug discovery” (Biochem J, 2013)
# Legend:
# [1] = molecular target: T1, Dual specificity mitogen-activated protein kinase kinase 6 (Homo sapiens) (UniProt P52564); conditions: at 1 µM
# T1 sequence (whole entry): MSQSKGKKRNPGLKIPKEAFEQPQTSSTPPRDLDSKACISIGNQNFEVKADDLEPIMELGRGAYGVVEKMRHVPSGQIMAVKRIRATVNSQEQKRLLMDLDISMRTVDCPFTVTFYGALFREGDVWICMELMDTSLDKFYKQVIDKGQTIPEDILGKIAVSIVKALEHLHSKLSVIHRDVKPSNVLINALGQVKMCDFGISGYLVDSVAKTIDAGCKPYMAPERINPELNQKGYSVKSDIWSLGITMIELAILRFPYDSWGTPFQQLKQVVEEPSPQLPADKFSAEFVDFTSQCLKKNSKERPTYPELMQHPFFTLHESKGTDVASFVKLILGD
# [2] = molecular target: T1, Dual specificity mitogen-activated protein kinase kinase 6 (Homo sapiens); conditions: at 10 µM
# [3] = molecular target: T2, Dual specificity mitogen-activated protein kinase kinase 7 (Homo sapiens) (UniProt O14733); conditions: at 1 µM
# T2 sequence (whole entry): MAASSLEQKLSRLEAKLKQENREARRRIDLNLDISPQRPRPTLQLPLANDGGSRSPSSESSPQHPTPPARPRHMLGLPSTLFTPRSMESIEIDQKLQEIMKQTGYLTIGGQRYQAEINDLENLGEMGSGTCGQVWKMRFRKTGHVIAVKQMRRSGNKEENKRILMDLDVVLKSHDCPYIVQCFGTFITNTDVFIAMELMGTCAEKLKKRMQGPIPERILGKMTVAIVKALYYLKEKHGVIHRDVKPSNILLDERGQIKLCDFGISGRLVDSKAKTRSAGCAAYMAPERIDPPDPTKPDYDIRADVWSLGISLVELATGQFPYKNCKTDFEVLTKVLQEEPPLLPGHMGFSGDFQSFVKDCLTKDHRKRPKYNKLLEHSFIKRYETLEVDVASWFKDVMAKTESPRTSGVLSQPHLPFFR
# [4] = molecular target: T2, Dual specificity mitogen-activated protein kinase kinase 7 (Homo sapiens); conditions: at 10 µM
# [5] = molecular target: Myosin light chain kinase, smooth muscle (Homo sapiens) (UniProt Q15746); conditions: at 1 µM
# [6] = molecular target: Myosin light chain kinase, smooth muscle (Homo sapiens) (UniProt Q15746); conditions: at 10 µM
# [7] = molecular target: Mitogen-activated protein kinase kinase kinase 9 (Homo sapiens) (UniProt P80192); conditions: at 1 µM
# [8] = molecular target: Mitogen-activated protein kinase kinase kinase 9 (Homo sapiens) (UniProt P80192); conditions: at 10 µM
# [9] = molecular target: Serine/threonine-protein kinase MRCK alpha (Homo sapiens) (UniProt Q5VT25); conditions: at 1 µM
# [10] = molecular target: Serine/threonine-protein kinase MRCK alpha (Homo sapiens) (UniProt Q5VT25); conditions: at 10 µM
# [11] = molecular target: Serine/threonine-protein kinase MRCK beta (Homo sapiens) (UniProt Q9Y5S2); conditions: at 1 µM
# [12] = molecular target: Serine/threonine-protein kinase MRCK beta (Homo sapiens) (UniProt Q9Y5S2); conditions: at 10 µM
# [13] = molecular target: Ribosomal protein S6 kinase alpha-5 (Homo sapiens) (UniProt O75582); conditions: at 1 µM
# [14] = molecular target: Ribosomal protein S6 kinase alpha-5 (Homo sapiens) (UniProt O75582); conditions: at 10 µM
# [15] = molecular target: Ribosomal protein S6 kinase alpha-4 (Homo sapiens) (UniProt O75676); conditions: at 1 µM
# [16] = molecular target: Ribosomal protein S6 kinase alpha-4 (Homo sapiens) (UniProt O75676); conditions: at 10 µM
# [17] = molecular target: SRSF protein kinase 3 (Homo sapiens) (UniProt Q9UPE1); conditions: at 1 µM
# [18] = molecular target: SRSF protein kinase 3 (Homo sapiens) (UniProt Q9UPE1); conditions: at 10 µM
# [19] = molecular target: T3, Serine/threonine-protein kinase 4 (Homo sapiens) (UniProt Q13043); conditions: at 1 µM
# T3 sequence (whole entry): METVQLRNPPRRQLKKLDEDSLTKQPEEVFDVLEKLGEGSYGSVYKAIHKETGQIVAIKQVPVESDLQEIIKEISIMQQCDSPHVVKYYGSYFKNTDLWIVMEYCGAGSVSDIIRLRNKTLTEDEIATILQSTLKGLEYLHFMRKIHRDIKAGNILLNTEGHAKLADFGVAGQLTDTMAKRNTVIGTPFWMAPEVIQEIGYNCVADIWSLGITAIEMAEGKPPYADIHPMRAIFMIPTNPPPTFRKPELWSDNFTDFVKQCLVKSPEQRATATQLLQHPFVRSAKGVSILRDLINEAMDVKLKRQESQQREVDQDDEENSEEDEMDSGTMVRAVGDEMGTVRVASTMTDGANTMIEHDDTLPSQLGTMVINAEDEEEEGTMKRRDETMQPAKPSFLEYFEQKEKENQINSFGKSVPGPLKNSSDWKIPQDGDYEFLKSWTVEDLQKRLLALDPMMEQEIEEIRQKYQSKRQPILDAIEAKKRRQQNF
# [20] = molecular target: T3, Serine/threonine-protein kinase 4 (Homo sapiens); conditions: at 10 µM
# Mitogen-activated protein kinase kinase kinase 9 (Homo sapiens), sequence (P80192 whole entry, looked up): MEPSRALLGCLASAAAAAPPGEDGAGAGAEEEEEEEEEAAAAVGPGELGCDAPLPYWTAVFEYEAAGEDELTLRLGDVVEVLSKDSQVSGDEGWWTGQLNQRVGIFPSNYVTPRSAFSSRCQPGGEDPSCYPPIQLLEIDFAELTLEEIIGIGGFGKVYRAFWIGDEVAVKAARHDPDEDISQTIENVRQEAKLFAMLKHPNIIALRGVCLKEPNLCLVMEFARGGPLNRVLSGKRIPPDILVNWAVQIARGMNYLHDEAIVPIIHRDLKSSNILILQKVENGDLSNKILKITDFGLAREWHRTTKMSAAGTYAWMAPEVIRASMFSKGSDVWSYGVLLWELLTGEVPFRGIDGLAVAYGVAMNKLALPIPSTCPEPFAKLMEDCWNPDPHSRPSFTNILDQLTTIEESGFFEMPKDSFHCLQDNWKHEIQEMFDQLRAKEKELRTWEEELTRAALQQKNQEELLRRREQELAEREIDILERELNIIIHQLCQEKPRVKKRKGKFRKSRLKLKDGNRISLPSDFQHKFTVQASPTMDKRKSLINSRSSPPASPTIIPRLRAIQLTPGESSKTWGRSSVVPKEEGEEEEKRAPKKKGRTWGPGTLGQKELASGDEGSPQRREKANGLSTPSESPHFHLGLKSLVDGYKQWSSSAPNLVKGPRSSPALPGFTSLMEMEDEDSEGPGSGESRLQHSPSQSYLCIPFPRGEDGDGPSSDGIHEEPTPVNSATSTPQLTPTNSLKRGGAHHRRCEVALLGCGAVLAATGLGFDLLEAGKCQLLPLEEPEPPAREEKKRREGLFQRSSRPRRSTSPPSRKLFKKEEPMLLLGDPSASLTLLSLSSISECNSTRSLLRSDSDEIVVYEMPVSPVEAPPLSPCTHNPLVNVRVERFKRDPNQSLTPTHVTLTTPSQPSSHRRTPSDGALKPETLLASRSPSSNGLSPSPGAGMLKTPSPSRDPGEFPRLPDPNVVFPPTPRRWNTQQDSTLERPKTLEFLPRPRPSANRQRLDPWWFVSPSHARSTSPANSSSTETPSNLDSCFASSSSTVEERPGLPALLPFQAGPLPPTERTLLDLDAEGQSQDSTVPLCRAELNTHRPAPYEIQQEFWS
# Myosin light chain kinase, smooth muscle (Homo sapiens), sequence (Q15746 whole entry): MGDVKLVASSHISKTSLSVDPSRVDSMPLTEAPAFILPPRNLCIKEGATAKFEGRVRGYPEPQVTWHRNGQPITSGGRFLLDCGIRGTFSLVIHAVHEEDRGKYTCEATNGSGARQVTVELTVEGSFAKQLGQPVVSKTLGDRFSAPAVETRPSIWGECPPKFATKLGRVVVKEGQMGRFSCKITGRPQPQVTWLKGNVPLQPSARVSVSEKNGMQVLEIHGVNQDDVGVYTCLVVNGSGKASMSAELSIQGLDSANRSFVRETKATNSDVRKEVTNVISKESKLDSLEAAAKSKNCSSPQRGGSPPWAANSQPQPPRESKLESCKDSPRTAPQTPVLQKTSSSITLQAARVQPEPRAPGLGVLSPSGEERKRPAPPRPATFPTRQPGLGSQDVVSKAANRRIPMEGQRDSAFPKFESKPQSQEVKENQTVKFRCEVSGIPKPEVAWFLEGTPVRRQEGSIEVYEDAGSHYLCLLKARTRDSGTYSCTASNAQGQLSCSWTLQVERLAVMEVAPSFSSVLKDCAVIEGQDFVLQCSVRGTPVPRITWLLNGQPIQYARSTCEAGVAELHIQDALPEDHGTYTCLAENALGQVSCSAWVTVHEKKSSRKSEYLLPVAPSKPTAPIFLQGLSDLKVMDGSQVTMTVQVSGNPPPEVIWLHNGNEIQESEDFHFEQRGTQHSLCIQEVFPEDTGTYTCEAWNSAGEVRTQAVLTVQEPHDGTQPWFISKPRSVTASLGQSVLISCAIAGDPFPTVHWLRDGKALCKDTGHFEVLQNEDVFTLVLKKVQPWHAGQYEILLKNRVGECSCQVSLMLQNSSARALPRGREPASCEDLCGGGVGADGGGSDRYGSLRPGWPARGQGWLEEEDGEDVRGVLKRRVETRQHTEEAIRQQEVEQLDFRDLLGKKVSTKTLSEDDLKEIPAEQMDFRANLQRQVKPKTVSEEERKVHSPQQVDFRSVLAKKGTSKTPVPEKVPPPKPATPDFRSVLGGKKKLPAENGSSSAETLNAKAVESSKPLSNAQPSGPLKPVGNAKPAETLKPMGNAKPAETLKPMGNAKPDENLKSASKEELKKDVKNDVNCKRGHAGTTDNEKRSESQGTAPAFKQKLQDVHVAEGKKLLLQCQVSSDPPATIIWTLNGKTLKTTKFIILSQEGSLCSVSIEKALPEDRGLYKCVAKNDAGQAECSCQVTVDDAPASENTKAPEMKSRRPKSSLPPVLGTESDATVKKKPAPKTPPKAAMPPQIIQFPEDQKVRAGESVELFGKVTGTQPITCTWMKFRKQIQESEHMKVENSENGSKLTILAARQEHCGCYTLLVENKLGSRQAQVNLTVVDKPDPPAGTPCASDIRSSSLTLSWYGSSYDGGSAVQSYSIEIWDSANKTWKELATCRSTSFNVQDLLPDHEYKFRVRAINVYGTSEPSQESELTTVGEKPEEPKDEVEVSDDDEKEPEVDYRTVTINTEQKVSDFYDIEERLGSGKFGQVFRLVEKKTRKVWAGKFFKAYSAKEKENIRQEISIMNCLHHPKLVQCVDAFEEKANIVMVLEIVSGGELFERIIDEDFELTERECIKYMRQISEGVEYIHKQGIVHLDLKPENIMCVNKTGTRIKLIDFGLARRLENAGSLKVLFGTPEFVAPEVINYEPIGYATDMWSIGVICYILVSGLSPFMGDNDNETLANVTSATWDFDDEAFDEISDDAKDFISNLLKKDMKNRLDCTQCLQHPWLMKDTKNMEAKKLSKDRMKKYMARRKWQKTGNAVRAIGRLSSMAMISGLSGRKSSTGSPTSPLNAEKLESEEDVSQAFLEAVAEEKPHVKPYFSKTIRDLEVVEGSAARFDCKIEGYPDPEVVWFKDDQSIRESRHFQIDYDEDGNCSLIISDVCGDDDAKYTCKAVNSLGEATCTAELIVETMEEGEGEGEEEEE
# Serine/threonine-protein kinase MRCK alpha (Homo sapiens), sequence (Q5VT25 whole entry): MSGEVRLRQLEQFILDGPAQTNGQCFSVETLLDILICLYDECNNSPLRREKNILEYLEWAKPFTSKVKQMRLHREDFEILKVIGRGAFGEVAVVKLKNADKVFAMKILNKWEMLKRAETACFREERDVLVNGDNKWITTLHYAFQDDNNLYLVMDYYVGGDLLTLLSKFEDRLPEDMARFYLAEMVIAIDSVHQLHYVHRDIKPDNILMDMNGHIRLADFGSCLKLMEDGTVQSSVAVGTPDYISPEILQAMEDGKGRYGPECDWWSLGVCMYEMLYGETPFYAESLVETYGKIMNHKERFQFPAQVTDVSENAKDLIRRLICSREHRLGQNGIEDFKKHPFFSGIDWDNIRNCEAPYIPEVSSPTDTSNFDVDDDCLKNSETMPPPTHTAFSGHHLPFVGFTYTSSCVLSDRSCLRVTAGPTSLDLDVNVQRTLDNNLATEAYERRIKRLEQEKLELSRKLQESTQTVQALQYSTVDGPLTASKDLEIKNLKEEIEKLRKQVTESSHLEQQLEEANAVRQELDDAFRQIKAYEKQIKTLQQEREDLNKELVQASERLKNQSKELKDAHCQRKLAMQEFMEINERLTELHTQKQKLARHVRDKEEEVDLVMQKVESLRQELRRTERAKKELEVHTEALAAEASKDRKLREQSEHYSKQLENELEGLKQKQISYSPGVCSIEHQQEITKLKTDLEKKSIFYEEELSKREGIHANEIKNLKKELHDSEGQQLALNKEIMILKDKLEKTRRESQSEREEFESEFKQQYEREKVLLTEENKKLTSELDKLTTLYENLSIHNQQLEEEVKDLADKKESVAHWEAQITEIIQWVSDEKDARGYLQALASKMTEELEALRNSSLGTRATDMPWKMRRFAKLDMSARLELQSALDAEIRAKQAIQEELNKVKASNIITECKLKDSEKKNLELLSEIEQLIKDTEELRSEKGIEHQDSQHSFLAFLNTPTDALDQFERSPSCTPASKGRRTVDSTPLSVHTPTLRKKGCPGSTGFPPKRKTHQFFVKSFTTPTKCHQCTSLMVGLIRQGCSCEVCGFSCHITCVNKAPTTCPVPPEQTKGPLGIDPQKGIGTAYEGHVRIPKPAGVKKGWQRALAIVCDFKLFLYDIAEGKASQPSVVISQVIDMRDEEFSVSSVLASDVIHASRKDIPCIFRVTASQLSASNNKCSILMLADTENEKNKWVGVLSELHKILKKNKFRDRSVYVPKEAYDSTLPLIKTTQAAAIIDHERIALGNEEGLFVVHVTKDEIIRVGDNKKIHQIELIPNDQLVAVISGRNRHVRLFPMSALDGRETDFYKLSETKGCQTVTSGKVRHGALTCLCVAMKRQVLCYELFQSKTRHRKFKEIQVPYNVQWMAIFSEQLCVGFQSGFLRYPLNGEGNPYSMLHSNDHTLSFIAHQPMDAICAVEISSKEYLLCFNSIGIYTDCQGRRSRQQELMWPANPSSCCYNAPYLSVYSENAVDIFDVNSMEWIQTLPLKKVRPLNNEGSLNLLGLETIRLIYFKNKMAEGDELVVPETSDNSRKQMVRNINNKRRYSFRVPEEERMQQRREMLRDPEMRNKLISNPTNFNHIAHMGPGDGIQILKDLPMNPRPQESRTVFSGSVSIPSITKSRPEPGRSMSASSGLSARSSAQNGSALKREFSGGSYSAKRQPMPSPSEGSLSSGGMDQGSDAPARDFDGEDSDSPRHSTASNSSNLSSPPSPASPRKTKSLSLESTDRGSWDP
SMILES,residual activity [1],residual activity [2],residual activity [3],residual activity [4],residual activity [5],residual activity [6],residual activity [7],residual activity [8],residual activity [9],residual activity [10],residual activity [11],residual activity [12],residual activity [13],residual activity [14],residual activity [15],residual activity [16],residual activity [17],residual activity [18],residual activity [19],residual activity [20]
Cn1cc(/C=C2\C(=O)Nc3ccc(S(N)(=O)=O)cc32)c2ccccc21,69%,85%,89%,59%,63%,82%,6%,3%,103%,89%,83%,87%,86%,54%,56%,41%,103%,25%,13%,11%
CC(C)n1cnc2c(NCc3ccccc3)nc(NCCCO)nc21,94%,74%,91%,75%,93%,74%,97%,73%,86%,83%,88%,88%,110%,110%,102%,97%,106%,76%,102%,102%
NC(=O)c1ccc2[nH]c(-c3ccc(Oc4ccc(Cl)cc4)cc3)nc2c1,91%,94%,94%,103%,93%,96%,89%,34%,113%,127%,94%,106%,115%,139%,94%,102%,98%,72%,97%,87%
COc1ccc(CNc2nc(N(CCO)CCO)nc3c2ncn3C(C)C)cc1,102%,100%,86%,95%,108%,68%,82%,41%,108%,89%,88%,83%,92%,96%,88%,82%,105%,84%,74%,112%
O=C(O)c1ccc2c3c1cccc3c(=O)n1c3ccccc3nc21,92%,64%,87%,46%,88%,35%,33%,5%,107%,115%,93%,93%,98%,93%,95%,84%,97%,48%,83%,72%
Oc1ccc(Nc2nc(-c3ccc(Cl)cc3)cs2)cc1,82%,52%,91%,93%,118%,56%,92%,36%,118%,135%,111%,129%,97%,107%,109%,94%,110%,97%,78%,87%
O=c1c2ccccc2[nH]c(=S)n1CCN1CCC(=C(c2ccc(F)cc2)c2ccc(F)cc2)CC1,107%,93%,82%,90%,73%,86%,92%,101%,107%,103%,94%,86%,127%,104%,110%,97%,103%,89%,93%,101%
CO[C@H]1[C@@H](OC)C[C@H](C)[C@@H](OC)C2=CC(=O)C=C(NC(=O)/C(C)=C/C=C/[C@H](OC)[C@@H](OC(N)=O)/C(C)=C/[C@@H]1C)C2=O,72%,99%,92%,88%,98%,90%,92%,99%,114%,92%,97%,77%,115%,97%,92%,104%,116%,84%,101%,108%
COc1ccc(C(=O)Nc2sc3c(c2C(N)=O)CCCC3)cc1OC,80%,120%,90%,73%,80%,66%,90%,96%,92%,85%,89%,74%,123%,88%,91%,99%,104%,93%,92%,95%
O=C1Nc2cc(Br)ccc2/C1=C1/Nc2ccccc2/C1=N\O,87%,65%,80%,93%,25%,32%,21%,10%,141%,103%,83%,87%,72%,78%,60%,55%,93%,102%,8%,-1%
CNc1cc2c(Nc3cccc(Br)c3)ncnc2cn1,72%,79%,100%,93%,55%,49%,68%,53%,98%,101%,86%,84%,133%,110%,104%,109%,99%,25%,95%,102%
Nc1nc(Nc2ccc(S(N)(=O)=O)cc2)nn1C(=S)Nc1c(F)cccc1F,26%,20%,65%,16%,79%,29%,-1%,-1%,28%,24%,8%,3%,81%,70%,19%,21%,37%,12%,0%,-3%
CC(C)n1cnc2/c(=N/c3cccc(Cl)c3)nc(NCCO)[nH]c21,73%,49%,80%,93%,90%,30%,11%,1%,108%,98%,85%,82%,62%,50%,57%,37%,61%,19%,61%,58%
COc1ccc(S(=O)(=O)N(CCO)c2ccccc2CN(C)C/C=C/c2ccc(Cl)cc2)cc1,99%,74%,101%,73%,97%,41%,99%,92%,119%,113%,98%,78%,115%,114%,96%,85%,102%,104%,107%,90%
